PubChem BioAssay (Tox21)
Unmarked numbers belong to inactive results. Results filed as inconclusive are left out. Entries that show only a call come without a potency. Activity calls are given as the source filed them. Unless noted, calls come from the whole dose curve; as a rule, active = well fitted curve in the direction sought with a large enough effect in the repeat runs; inconclusive = weak or mixed curves; inactive = no such curve, though single readings can be large; an effect the other way counts as inactive or inconclusive.

How the values were obtained:
[1] = qHTS assay to identify small molecule agonists of the sonic hedgehog signaling (Shh) pathway (AID 1259368; calls by dose curve;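 note: NIH/3T3-derived 3T3Gli1-Luc cells carrying a stable Gli1-driven firefly luciferase reporter; series mostly up to about 92 µM; nearly all actives have a fitted effect of over 15% in size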)
How it was run: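 Stable NIH/3T3 Gli1-Luc reporter clone; 24 hr cpd exposure after a 4 hr settling period; luminescence endpoint.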

[2] = biological target: Estrogen receptor beta (Homo sapiens) (UniProt Q92731); experiment: qHTS assay to identify small molecule agonists of the estrogen receptor beta (ER-beta) signaling pathway (AID 1259377; active = well fitted activation curve with a large enough effect in the signal ratio in the repeat runs, not every such curve was filed as active; the % refers to the signal ratio)
Chain of Estrogen receptor beta (Homo sapiens) (Q92731 whole entry, looked up): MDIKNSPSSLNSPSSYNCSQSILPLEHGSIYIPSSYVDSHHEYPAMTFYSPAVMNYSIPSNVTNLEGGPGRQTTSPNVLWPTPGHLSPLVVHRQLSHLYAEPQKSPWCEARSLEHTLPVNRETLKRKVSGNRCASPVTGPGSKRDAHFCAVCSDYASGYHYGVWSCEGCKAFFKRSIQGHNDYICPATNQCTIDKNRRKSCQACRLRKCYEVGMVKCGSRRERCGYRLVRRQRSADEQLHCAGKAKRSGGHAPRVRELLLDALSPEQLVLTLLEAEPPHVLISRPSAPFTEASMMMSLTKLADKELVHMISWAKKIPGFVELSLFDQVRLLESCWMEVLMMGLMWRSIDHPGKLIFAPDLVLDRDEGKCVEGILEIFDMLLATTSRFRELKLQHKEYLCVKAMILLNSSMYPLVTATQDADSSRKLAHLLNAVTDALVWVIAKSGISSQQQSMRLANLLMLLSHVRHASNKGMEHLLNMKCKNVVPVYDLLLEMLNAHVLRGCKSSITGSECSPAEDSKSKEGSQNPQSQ
How it was run: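 Screening used GripTite ER-beta-UAS-bla cells held in 2% charcoal-stripped FBS medium. After overnight (16 hr) compound incubation at 37C, beta-lactamase activity was detected with a FRET substrate by fluorescence.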

[3] = qHTS assay to identify small molecule agonists of the androgen receptor (AR) signaling pathway in the presence of an antagonist - cell viability counter screen (AID 1259379);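 note: MDA-kb2 human breast cancer cells carrying an MMTV luciferase reporter; series mostly up to about 92 µM; nearly all actives have a fitted effect of over 25% in size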
How it was run: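 Counter screen for cell viability run in parallel with the AR agonist-mode luciferase assay. MDA-kb2 cells were co-treated with nilutamide (3.0uM final) and compounds, then incubated 16 hr at 37C, and CellTiter-Fluor fluorescence was measured.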

[4] = qHTS assay to identify small molecule agonists of the estrogen receptor beta (ER-beta) signaling pathway - cell viability counter screen (AID 1259380); note: nearly all actives have a fitted effect of over 30% in size
How it was run: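 In this qHTS counter screen, HEK293T cells carrying an ER-beta/UAS beta-lactamase reporter, grown in 2% charcoal-stripped FBS, received compound for 16 hr; ATP-based CellTiter-Glo luminescence was then read after 30 min at room temperature.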

[5] = qHTS assay to identify small molecule antagonists of the estrogen receptor beta (ER-beta) signaling pathway - cell viability counter screen (AID 1259382);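 note: HEK293T cells carrying ER-beta-UAS-bla reporter stimulated with estradiol; series mostly up to about 92 µM; nearly all actives have a fitted effect of over 55% in size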
How it was run: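 HEK293T ER-beta-UAS-bla, 2% charcoal-stripped FBS; compounds + 1nM E2 16 hr 37C; CellTiter-Glo luminescence, 30 min RT.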

[6] = biological target: Estrogen receptor (Homo sapiens) (UniProt P03372); experiment: qHTS assay to identify small molecule agonists of the estrogen receptor alpha (ER-alpha) signaling pathway in the presence of an antagonist (AID 1259383; calls by dose curve; note: top concentration of the series differs between compounds; nearly all actives have a fitted effect of over 15% in size)
Chain of Estrogen receptor (Homo sapiens) (P03372 whole entry, looked up): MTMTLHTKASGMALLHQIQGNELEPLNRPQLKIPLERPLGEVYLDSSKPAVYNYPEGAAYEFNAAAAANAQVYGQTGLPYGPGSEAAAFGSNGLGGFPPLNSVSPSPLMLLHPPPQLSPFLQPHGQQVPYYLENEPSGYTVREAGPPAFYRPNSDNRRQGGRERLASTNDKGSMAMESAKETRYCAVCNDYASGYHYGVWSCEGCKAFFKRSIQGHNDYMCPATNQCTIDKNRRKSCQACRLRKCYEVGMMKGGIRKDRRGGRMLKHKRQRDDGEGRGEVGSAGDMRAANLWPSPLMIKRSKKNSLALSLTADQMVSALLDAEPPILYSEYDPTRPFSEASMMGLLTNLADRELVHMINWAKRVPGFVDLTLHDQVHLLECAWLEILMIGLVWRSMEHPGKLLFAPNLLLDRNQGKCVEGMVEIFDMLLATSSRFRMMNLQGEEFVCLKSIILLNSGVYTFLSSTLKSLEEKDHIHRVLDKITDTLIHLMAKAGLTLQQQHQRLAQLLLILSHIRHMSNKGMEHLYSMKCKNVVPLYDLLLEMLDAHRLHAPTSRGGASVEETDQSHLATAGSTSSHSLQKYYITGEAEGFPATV
How it was run: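 ER-alpha agonism measured under antagonist challenge: 10.0nM ICI-182,780 (final) plus compound, 15 concentrations, 22hr, VM7Luc4E2 ERE-luciferase cells. Read by luminescence.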

[7] = qHTS assay to identify small molecule agonists of the estrogen receptor alpha (ER-alpha) signaling pathway in the presence of an antagonist - cell viability counter screen (AID 1259386);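 note: series mostly up to about 92 µM; cells exposed to compounds for 22 h at 37 °C before the viability read; nearly all actives have a fitted effect of over 30% in size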
How it was run: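 Steps: 5-day stripped-FBS culture; seed and incubate 24hr; add ICI-182,780 (10.0nM final); pin 15-point compound titration; incubate 22hr at 37C; add CellTiter-Fluor at 21hr; read fluorescence.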

[8] = biological target: Progesterone receptor (Homo sapiens) (UniProt P06401); experiment: qHTS assay to identify small molecule agonists of the progesterone receptor (PR) signaling pathway (AID 1346784; calls by dose curve; note: nearly all actives have a fitted effect of over 30% in size)
Chain of Progesterone receptor (Homo sapiens) (P06401 whole entry, looked up): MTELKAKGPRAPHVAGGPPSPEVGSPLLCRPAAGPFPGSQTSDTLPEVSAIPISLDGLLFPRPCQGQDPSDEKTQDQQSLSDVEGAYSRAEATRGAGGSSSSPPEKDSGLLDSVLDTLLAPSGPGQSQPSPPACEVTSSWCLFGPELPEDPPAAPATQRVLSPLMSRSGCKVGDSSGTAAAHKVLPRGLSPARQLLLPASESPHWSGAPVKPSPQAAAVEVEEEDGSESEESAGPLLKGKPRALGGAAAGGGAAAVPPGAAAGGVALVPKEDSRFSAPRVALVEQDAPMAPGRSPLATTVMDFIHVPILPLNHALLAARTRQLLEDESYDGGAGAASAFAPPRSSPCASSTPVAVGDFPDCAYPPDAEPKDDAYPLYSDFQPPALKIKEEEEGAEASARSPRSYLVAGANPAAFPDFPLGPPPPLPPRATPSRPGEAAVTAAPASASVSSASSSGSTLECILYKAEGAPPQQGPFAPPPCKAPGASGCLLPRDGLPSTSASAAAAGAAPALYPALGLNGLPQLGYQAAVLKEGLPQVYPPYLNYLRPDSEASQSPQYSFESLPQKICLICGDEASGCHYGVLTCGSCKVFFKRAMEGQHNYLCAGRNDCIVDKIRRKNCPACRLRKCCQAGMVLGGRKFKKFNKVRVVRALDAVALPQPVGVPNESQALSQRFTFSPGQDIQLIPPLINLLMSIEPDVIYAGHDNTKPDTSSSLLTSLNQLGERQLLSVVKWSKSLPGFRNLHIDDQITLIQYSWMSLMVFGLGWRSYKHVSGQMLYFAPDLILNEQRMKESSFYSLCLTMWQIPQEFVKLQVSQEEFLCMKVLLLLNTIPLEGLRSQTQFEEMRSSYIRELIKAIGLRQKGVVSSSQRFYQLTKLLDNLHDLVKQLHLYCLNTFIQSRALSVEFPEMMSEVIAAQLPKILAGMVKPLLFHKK
How it was run: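 Seed PR-UAS-bla HEK 293T cells (2% charcoal-stripped FBS), incubate 6 hr at 37C; add compounds in DMSO, 16 hr at 37C; add LiveBLAzer B/G substrate, 2 hr RT; read fluorescence intensity.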

[9] = biological target: Progesterone receptor (Homo sapiens) (UniProt P06401); experiment: qHTS assay to identify small molecule antagonists of the progesterone receptor (PR) signaling pathway (AID 1346795; active = well fitted inhibition curve with a large enough effect in the signal ratio in the repeat runs, not every such curve was filed as active; the % refers to the signal ratio)
How it was run: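 Screening used a GripTite HEK293T line with PR-responsive UAS-beta-lactamase. Cells were challenged with compound in the presence of 1 nM R5020 final for 16 hr at 37C; B/G FRET substrate, 2 hr room temperature, fluorescence.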

[10] = qHTS assay to identify small molecule antagonists of the progesterone receptor (PR) signaling pathway - cell viability counter screen (AID 1346798); note: nearly all actives have a fitted effect of over 50% in size; note: potency is the fitted concentration of half-maximal effect; for activity change, negative = cytotoxicity: series mostly up to about 92 µM
How it was run: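 Measures cytotoxicity in parallel with the PR antagonist reporter read: HEK293T PR-UAS-bla cells get compound and R5020 for 16 hr, and remaining viable cells are quantified by CellTiter-Glo luminescence.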

[11] = qHTS assay to identify small molecule antagonists of the TGF-beta/Smad signaling pathway - cell viability counter screen (AID 1346824); note: nearly all actives have a fitted effect of over 50% in size
How it was run: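 SBE-bla HEK 293T cells were plated overnight at 37 C, then given compounds in DMSO plus TGF-beta1 (added as 0.25 ng/mL solution) for 5 hr. After the bla read, CellTiter-Glo was added to the same wells and luminescence read after 30 min at room temperature.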

[12] = qHTS assay to identify small molecule agonists of the TGF-beta/Smad signaling pathway - cell viability counter screen (AID 1346829); note: top concentration of the series differs between compounds; nearly all actives have a fitted effect of over 45% in size
How it was run: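 Here the cytotoxicity of library compounds is measured in SBE-bla HEK 293T cells treated for 5 hr, using CellTiter-Glo added to wells already read for the beta-lactamase reporter.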

[13] = qHTS assay to identify small molecule agonists of the TGF-beta/Smad signaling pathway (AID 1346859; active = well fitted activation curve with a large enough effect in the signal ratio in the repeat runs, not every such curve was filed as active; the % refers to the signal ratio; note: series mostly up to about 77 µM)
How it was run: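 Beta-lactamase reporter activity downstream of Smad binding elements was measured in stably transfected HEK 293T cells; compounds were incubated for 5 hr, substrate for 2 hr at room temperature.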

[14] = biological target: Thyrotropin-releasing hormone receptor (Homo sapiens) (UniProt P34981); experiment: qHTS assay to identify small molecule antagonists of the thyrotropin-releasing hormone receptor (TRHR) signaling pathway (AID 1346877; active = well fitted inhibition curve with a large enough effect in the repeat runs, not every such curve was filed as active; note: series mostly up to about 51 µM)
Chain of Thyrotropin-releasing hormone receptor (Homo sapiens) (P34981 whole entry, looked up): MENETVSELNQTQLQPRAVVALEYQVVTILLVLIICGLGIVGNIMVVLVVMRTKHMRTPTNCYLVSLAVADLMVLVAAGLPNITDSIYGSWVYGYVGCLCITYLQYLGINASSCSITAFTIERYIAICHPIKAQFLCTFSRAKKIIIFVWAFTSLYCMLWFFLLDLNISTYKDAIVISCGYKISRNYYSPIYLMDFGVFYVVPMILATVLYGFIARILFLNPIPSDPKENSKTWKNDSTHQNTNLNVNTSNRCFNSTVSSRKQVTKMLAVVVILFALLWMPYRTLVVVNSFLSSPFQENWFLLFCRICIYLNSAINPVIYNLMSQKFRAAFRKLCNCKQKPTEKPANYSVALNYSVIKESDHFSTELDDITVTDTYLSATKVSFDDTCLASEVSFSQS
How it was run: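 Human TRHR in HEK293 cells; inhibition of the intracellular calcium rise triggered by 1 nM TRH was followed by fluorescence over 3 min. Compounds were run at 15 concentrations, three replicates each.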

[15] = qHTS assay to identify small molecule agonists or antagonists of the thyroid stimulating hormone receptor (TSHR) signaling pathway - wild type cell line counter screen (AID 1259384; calls by dose curve)
How it was run: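 Wild-type HEK293 cells were plated 18 h at 37 C/5% CO2, pin-dosed with compound plus Ro20-1724 medium, held 30 min at room temperature, then given cAMP-d2 and anti-cAMP-cryptate; fluorescence was read after 1 h. Fifteen concentrations, triplicate.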

[16] = biological target: Thyrotropin receptor (Homo sapiens) (UniProt P16473); experiment: qHTS assay to identify small molecule antagonists of the thyroid stimulating hormone receptor (TSHR) signaling pathway (AID 1259385; calls by dose curve; note: nearly all actives have a fitted effect of over 20% in size)
Chain of Thyrotropin receptor (Homo sapiens) (P16473 whole entry, looked up): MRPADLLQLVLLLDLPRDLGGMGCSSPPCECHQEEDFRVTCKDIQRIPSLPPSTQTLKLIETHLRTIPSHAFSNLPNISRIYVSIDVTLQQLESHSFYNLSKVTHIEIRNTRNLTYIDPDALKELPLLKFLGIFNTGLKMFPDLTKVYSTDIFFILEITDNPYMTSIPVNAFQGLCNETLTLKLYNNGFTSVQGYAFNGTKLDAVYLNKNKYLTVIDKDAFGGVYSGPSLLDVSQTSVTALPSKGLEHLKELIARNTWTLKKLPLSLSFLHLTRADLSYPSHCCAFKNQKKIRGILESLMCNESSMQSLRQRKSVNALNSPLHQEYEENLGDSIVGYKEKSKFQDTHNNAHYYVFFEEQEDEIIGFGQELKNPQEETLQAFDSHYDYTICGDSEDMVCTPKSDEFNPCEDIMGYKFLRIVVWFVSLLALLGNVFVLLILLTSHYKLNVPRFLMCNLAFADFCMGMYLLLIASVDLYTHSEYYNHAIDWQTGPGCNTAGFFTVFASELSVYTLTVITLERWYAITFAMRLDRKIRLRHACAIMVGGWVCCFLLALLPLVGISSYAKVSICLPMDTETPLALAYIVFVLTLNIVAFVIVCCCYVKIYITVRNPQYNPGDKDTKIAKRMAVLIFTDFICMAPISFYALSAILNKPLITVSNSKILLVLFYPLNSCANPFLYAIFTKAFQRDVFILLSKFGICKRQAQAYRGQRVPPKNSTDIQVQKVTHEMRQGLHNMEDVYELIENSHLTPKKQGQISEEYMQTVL
How it was run: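 TSHR-HEK293 cells were plated and held 18 h at 37C/5% CO2, then given compound plus Ro20-1724 and stimulated with TSH at 1.5 ng/mL final. After 30 min at room temperature, cAMP was detected with cAMP-d2/anti-cAMP-cryptate (1 h) by fluorescence.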

[17] = qHTS assay to identify small molecule agonists of the progesterone receptor (PR) signaling pathway - cell viability counter screen (AID 1346799; calls by dose curve; note: nearly all actives have a fitted effect of over 45% in size)
How it was run: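 Using the same plates as the PR reporter screen, HEK293T PR-UAS-bla cells received compounds for 16 hr at 37C and were then lysed with CellTiter-Glo; luminescence was read 30 min later at room temperature.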

CC(C[N+](C)(C)C)OC(N)=O (stereo not given)
outcome [1]: inactive | outcome [2]: inactive | Potency [3]: inactive | Potency [4]: inactive | Potency [5]: inactive | Potency [6]: inactive | Potency [7]: inactive | Potency [8]: inactive | Potency [9]: inactive | Potency [10]: inactive | Potency [11]: inactive | outcome [12]: inactive | outcome [13]: inactive | outcome [14]: inactive

N[C@H](C(=O)O)c1ccc(O)cc1
activity change [1]: -0.267% [at 18.9 µM] | activity change, negative = cytotoxicity [4]: 9.39% [at 19 µM] | activity change, negative = cytotoxicity [5]: 3.71% [at 19 µM] | activation [6]: 0.585% [at 19 µM] | cAMP activity change [15]: 3.37% [at 18.9 µM] | activity change, negative = inhibition [16]: -2.34% [at 19 µM] | activity change, negative = cytotoxicity [7]: 3.8% [at 19 µM] | activation [8]: -0.625% [at 19 µM] | Potency [10]: inactive | activity change, negative = cytotoxicity [17]: -6.4% [at 19 µM] | viability change, negative = cytotoxic [11]: 1.75% [at 15.8 µM] | activity change, negative = cytotoxicity [12]: -0.107% [at 15.8 µM] | activation [13]: -1.41% [at 15.8 µM] | activity, negative = inhibition [14]: 3.01% [at 10.5 µM]

CCCCCCCCCCCC
outcome [1]: inactive | Potency [3]: inactive | Potency [4]: inactive | Potency [5]: inactive | outcome [15]: inactive | Potency [16]: inactive | Potency [8]: inactive | Potency [10]: 68.6 µM (active) | Potency [17]: inactive | Potency [11]: inactive | outcome [13]: inactive | outcome [14]: inactive

CCCc1cc(C(N)=S)ccn1
outcome [1]: inactive | Potency [3]: inactive | Potency [4]: inactive | Potency [5]: inactive | Potency [6]: inactive | outcome [15]: inactive | Potency [16]: inactive | Potency [7]: inactive | Potency [8]: inactive | Potency [9]: inactive | Potency [10]: inactive | Potency [17]: inactive | Potency [11]: inactive | outcome [12]: inactive | outcome [13]: inactive
